Data on 7 compounds can be found in PubChem BioAssay (EPA / NIEHS).

The source made the active and inactive calls. How the source made its calls: active means hit-call score of the fitted dose curve at least 0.9, where 1 is the maximum; inactive means score below 0.9.

Assay [1] in a line: ATG_E_Box_CIS: Attagene CIS-FACTORIAL HepG2 Assay for human Enhancer Box (E-box) (AID 2282936). The following applies: HepG2 E-box cis-reporter transcription, actives raise or lower the signal. The method, boiled down: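 Multiplexed CIS reporter system in transiently transfected HepG2 cells measures native transcription factor activity. Reporter RNA after 24 h exposure is profiled by RT-PCR-capillary electrophoresis.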

Assay [2] in a line: ATG_M_61_CIS: Attagene CIS-FACTORIAL HepG2 Assay for M61 Transcription Factor (Internal Marker) (AID 2282937). The following applies: HepG2 Attagene CIS-FACTORIAL M61 internal marker reporter; actives raise or lower the signal. In short, it runs like this: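 Endogenous transcription factor activity in HepG2 is read through transiently transfected cis-element reporter units. After 24 h dosing, RNA undergoes reverse transcription, PCR and primer extension with 6-FAM before capillary electrophoresis; DMSO-referenced bidirectional fit.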

Assay [3] can be described thus: ATG_EGR_CIS: Attagene CIS-FACTORIAL HepG2 Assay for human Early Growth Response 1 (EGR1) (AID 2282938). The following applies: HepG2 Attagene CIS-FACTORIAL EGR reporter mRNA; actives raise or lower the signal. In short, it runs like this:
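Activity is taken as induction or loss of reporter mRNA versus DMSO, fitted bidirectionally. Transcripts from cis-regulated reporter units in transiently transfected HepG2 were measured after 24 h by RT-PCR with capillary electrophoresis.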

A short description of assay [4]: ATG_M_19_CIS: Attagene CIS-FACTORIAL HepG2 Assay for M19 Transcription Factor (Internal Marker) (AID 2282939). The following applies: HepG2 Attagene CIS-FACTORIAL M19 internal marker reporter; actives raise or lower the signal. In short, it runs like this: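 Background-control endpoint from a multiplexed HepG2 reporter panel. Cells carrying cis-regulated reporter constructs are treated 24 h, then reporter transcripts are amplified, fluorescently labelled and sized by capillary electrophoresis. DMSO defines baseline.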

Assay [5] can be described thus: ATG_Ets_CIS: Attagene CIS-FACTORIAL HepG2 Assay for human Erythroblast Transformation Specific (ETS) (AID 2282941). The conditions noted are these: HepG2 ETS cis-reporter transcription; AC50: actives raise or lower the signal unless noted; outcome: actives raise or lower the signal unless noted. In short, it runs like this:
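After transient cis-reporter transfection, HepG2 cells receive test chemical for 24 h. Reporter mRNA levels, measured by RT-PCR and capillary electrophoresis fluorescence, are analysed bidirectionally relative to the DMSO baseline.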

In assay [6] the target is Hepatocyte nuclear factor 3-beta (Homo sapiens) (UniProt Q9Y261). Nature of the assay: ATG_FoxA2_CIS: Attagene CIS-FACTORIAL HepG2 Assay for human Forkhead box A2 (FOXA2) (AID 2282942). The following applies: HepG2 cis-reporter transcription factor activity, 24 h; actives raise or lower the signal. The method, boiled down:
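Reporter transcript induction is measured by fluorescence after capillary electrophoresis of RT-PCR products from HepG2 cells exposed 24 h. Cis-regulated reporter units report endogenous factor activity; curves fitted both directions against DMSO.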

A short description of assay [7]: ATG_FoxO_CIS: Attagene CIS-FACTORIAL HepG2 Assay for human Forkhead box O (FoxO) (AID 2282943). The following applies: HepG2 Attagene cis-reporter, FoxO element, mRNA; actives raise or lower the signal. In short, it runs like this:
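Values reflect reporter mRNA induction or loss in HepG2 cells 24 h post-dosing, fitted bidirectionally with DMSO as negative control and baseline. Detection used RT-PCR and fluorescence capillary electrophoresis.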

Assay [8] can be described thus: ATG_GATA_CIS: Attagene CIS-FACTORIAL HepG2 Assay for human GATA Binding Protein (AID 2282944). The conditions noted are these: HepG2 GATA cis-element reporter, Attagene multiplex mRNA; actives raise or lower the signal. In short, it runs like this: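 Endogenous transcription factor activity was captured through cis-promoter-driven reporters in transfected HepG2 cells. After 24 h exposure, reporter transcripts were quantified by RT-PCR with fluorescent capillary electrophoresis, and responses fitted both directions against DMSO.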

The nature of assay [9]: ATG_GRE_CIS: Attagene CIS-FACTORIAL HepG2 Assay for human Glucocorticoid Response Elements (GRE) (AID 2282947). The following applies: HepG2 GRE cis-reporter, Attagene multiplex mRNA; AC50: actives raise or lower the signal unless noted; outcome: actives raise or lower the signal unless noted. In short, it runs like this: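 Following 24 h chemical exposure of transiently transfected HepG2 cells, total RNA was reverse-transcribed and reporter cDNA amplified, fluorescently labelled and sized by capillary electrophoresis. Signal gain or loss was fitted relative to DMSO vehicle.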

The nature of assay [10]: ATG_ISRE_CIS: Attagene CIS-FACTORIAL HepG2 Assay for human Interferon Regulatory Factor 1 (IRF1) binding to an Interferon-Stimulated Response Element (ISRE) (AID 2282948). The following applies: HepG2 ISRE cis-reporter (Attagene), mRNA transcription readout; actives raise or lower the signal. The method, boiled down:
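Quantitation relies on labelled RT-PCR fragments separated by capillary electrophoresis. Human HepG2 cells bearing cis-promoter reporter constructs were treated 24 h; DMSO served as baseline for bidirectional fitting.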

Assay [11] can be described thus: ATG_M_32_CIS: Attagene CIS-FACTORIAL HepG2 Assay for M32 Transcription Factor (Internal Marker) (AID 2282949).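 Further: background control marker of the multiplexed CIS panel rather than a real target.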 The following applies: HepG2 Attagene cis-factorial M32 reporter, mRNA; actives raise or lower the signal. The method, boiled down:
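Fluorescent capillary electrophoresis peaks of HpaI-digested, FAM-labelled RT-PCR reporter products give the signal. Source: transiently transfected human liver HepG2 cells, 24 h after chemical dosing; bidirectional fitting against DMSO.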

The nature of assay [12]: ATG_M_06_CIS: Attagene CIS-FACTORIAL HepG2 Assay for M06 Transcription Factor (Internal Marker) (AID 2282950). The following applies: HepG2 Attagene CIS-FACTORIAL M06 internal marker reporter; actives raise or lower the signal. The method, boiled down: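 Steps: transfect HepG2 with multiplexed cis-element reporter constructs; dose chemical 24 h; extract RNA with DNase treatment; reverse-transcribe, PCR-amplify, 6-FAM label, HpaI digest; separate fragments by capillary electrophoresis. Activity fitted both directions versus DMSO.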

Assay [13] has as its target Hypoxia-inducible factor 1-alpha (Homo sapiens) (UniProt Q16665). Nature of the assay: ATG_HIF1a_CIS: Attagene CIS-FACTORIAL HepG2 Assay for human Hypoxia Inducible Factor 1 (HIF1A) (AID 2282951). The conditions noted are these: HepG2 Attagene cis-factorial HIF1a reporter transcription; actives raise or lower the signal. In short, it runs like this:
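Fluorescence intensity of capillary-separated, 6-FAM-labelled reporter amplicons gives mRNA induction in HepG2 cells carrying transfected cis-promoter reporter units; cells exposed 24 h, responses fitted up or down from DMSO.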

For assay [14], the target named is Heat shock factor protein 1 (Homo sapiens) (UniProt Q00613). Put plainly: ATG_HSE_CIS: Attagene CIS-FACTORIAL HepG2 Assay for human Heat Shock Transcription Factor 1 (HSE) (AID 2282953). The conditions noted are these: HepG2 HSE cis-reporter, Attagene RNA transcription; actives raise or lower the signal. The method, boiled down: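 Cells were transfected with cis-element-driven reporter constructs, dosed for 24 h, then total RNA was reverse-transcribed and reporter cDNA amplified, FAM-labelled and digested with HpaI. Fragments were resolved by capillary electrophoresis; gain or loss was fitted against DMSO.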

Assay [15] can be described thus: ATG_MRE_CIS: Attagene CIS-FACTORIAL HepG2 Assay for human Metal Responsive Element (MRE) (AID 2282954). The following applies: HepG2 MRE cis-reporter transcription, Attagene multiplex; actives raise or lower the signal. The method, boiled down:
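Step one: transfect HepG2 with cis-regulated reporter units. Step two: dose 24 h. Step three: isolate RNA, RT-PCR, 6-FAM label, HpaI digest, capillary electrophoresis. Fit bidirectionally to DMSO.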

Assay [16] in a line: ATG_PBREM_CIS: Attagene CIS-FACTORIAL HepG2 Assay for human Phenobarbital-responsive Enhancer Module (PBREM) (AID 2282955). The conditions noted are these: HepG2 PBREM cis-reporter, Attagene multiplexed transcription; actives raise or lower the signal. The method, boiled down: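 Cells were transfected with cis-element reporter units and treated for 24 h, after which RNA was extracted and reporter transcripts measured by RT-PCR and capillary electrophoresis.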

The target in assay [17] is Bile acid receptor (Homo sapiens) (UniProt Q96RI1). Nature of the assay: ATG_IR1_CIS: Attagene CIS-FACTORIAL HepG2 Assay for human Nuclear Receptor Subfamily 1 Group H Member 4 (NR1H4), IR1 submotif (AID 2282946). The conditions noted are these: IR1 reporter transcription, actives raise or lower the signal. In short, it runs like this: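 Transient MRTU transfection, HepG2; 24 h dosing; RNA → RT-PCR → 6-FAM primer extension → HpaI digest → capillary electrophoresis fluorescence. Gain/loss of signal fitted relative to DMSO.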

Assay [18] concerns the target Hepatocyte nuclear factor 6 (Homo sapiens) (UniProt Q9UBC0). Nature of the assay: ATG_HNF6_CIS: Attagene CIS-FACTORIAL HepG2 Assay for human Hepatocyte Nuclear Factor 6 (HNF6) (AID 2282952). The conditions noted are these: HepG2 Attagene cis-factorial HNF6 reporter transcription; actives raise or lower the signal. In short, it runs like this:
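HepG2, transient MRTU transfection (cis promoters); 24 h chemical exposure; total RNA → oligo(dT) RT → PCR → 6-FAM labelling → HpaI cut → CE; bidirectional fit vs DMSO.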

A short description of assay [19]: ATG_GLI_CIS: Attagene CIS-FACTORIAL HepG2 Assay for human Zinc Finger Protein GLI1 (AID 2282945). The conditions noted are these: HepG2, Attagene cis-factorial reporter mRNA, GLI element; actives raise or lower the signal. The method, boiled down:
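HepG2 cells transiently transfected with cis-promoter multiplexed reporter units report endogenous transcription factor activity. After 24 h chemical exposure, reporter mRNA was quantified by RT-PCR, 6-FAM labelling, HpaI digestion and capillary electrophoresis, with bidirectional fitting against DMSO.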

Heat shock factor protein 1 (Homo sapiens), sequence (Q00613 whole entry, looked up, the tested form may be a part): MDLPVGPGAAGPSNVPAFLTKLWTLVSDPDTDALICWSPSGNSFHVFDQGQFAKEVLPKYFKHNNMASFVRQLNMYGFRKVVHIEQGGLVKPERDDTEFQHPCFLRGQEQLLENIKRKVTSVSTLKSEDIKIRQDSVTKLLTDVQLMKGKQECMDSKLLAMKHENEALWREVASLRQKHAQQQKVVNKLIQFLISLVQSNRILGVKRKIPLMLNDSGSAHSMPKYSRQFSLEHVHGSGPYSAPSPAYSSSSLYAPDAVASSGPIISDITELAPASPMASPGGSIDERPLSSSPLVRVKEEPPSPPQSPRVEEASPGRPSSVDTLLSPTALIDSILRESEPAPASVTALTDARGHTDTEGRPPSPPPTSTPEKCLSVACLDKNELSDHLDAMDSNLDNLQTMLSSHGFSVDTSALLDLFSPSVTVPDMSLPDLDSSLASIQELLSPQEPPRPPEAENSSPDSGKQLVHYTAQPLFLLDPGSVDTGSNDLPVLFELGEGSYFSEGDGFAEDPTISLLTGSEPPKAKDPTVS
Hepatocyte nuclear factor 6 (Homo sapiens), sequence (Q9UBC0 whole entry, looked up): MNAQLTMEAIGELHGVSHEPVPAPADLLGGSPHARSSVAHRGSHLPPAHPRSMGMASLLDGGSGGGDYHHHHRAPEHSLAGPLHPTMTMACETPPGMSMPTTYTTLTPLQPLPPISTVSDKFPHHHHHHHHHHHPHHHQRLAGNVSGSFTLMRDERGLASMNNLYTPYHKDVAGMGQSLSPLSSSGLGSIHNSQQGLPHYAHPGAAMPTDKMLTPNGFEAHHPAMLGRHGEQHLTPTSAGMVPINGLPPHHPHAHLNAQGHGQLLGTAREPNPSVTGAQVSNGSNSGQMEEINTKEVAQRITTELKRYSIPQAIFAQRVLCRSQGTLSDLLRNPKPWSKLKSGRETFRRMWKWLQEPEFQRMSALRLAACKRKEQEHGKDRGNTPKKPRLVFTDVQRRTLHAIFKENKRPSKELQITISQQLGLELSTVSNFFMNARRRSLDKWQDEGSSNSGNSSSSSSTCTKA
Hepatocyte nuclear factor 3-beta (Homo sapiens), sequence (Q9Y261 whole entry, looked up): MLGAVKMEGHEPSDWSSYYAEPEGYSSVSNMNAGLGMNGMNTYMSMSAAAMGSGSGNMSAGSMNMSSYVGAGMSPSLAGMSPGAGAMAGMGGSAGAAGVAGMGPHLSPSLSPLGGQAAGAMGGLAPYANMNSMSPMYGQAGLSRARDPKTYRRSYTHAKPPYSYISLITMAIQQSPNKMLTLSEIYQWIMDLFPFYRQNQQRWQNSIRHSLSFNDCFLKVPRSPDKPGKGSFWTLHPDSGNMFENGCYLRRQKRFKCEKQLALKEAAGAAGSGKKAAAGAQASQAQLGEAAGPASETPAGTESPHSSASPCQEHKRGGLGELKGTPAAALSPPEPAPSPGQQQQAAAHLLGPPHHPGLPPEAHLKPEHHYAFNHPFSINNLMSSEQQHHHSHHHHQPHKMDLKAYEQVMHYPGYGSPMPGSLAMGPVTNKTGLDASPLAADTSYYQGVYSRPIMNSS
Bile acid receptor (Homo sapiens), sequence (Q96RI1 whole entry, looked up): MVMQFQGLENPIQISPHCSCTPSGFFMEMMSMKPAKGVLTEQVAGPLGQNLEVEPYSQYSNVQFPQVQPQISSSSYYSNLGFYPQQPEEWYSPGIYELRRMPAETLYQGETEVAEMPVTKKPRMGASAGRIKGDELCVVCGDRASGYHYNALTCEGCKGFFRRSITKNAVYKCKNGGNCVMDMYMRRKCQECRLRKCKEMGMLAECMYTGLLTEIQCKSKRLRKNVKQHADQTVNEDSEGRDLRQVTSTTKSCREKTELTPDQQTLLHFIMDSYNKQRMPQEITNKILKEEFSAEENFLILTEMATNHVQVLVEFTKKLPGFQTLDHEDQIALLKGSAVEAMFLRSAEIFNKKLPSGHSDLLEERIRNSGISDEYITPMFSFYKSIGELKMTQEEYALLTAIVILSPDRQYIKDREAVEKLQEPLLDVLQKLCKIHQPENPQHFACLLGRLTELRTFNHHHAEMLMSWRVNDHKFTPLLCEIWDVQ
Hypoxia-inducible factor 1-alpha (Homo sapiens), sequence (Q16665 whole entry, looked up): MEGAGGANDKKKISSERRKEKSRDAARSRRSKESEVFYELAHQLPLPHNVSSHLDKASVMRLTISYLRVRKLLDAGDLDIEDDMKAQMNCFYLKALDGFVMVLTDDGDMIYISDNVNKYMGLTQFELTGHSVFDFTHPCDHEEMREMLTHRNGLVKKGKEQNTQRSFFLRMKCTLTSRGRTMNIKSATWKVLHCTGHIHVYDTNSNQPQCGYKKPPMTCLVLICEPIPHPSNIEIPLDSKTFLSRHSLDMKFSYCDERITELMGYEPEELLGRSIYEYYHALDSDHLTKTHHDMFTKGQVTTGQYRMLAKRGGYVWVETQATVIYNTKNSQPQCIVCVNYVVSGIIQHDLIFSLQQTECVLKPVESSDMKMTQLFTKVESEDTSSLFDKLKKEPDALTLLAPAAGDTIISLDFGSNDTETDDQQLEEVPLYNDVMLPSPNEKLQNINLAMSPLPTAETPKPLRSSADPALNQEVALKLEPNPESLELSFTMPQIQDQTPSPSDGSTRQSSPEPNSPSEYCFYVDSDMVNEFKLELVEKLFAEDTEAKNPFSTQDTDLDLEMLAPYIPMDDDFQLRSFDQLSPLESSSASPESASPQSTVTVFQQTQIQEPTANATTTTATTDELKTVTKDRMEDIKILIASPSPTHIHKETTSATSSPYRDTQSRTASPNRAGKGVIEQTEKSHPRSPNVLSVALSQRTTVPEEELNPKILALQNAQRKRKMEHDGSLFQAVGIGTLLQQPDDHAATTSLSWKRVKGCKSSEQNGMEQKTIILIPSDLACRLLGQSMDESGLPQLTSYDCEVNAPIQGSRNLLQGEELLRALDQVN

On to `CS(=O)(=O)c1ccc([C@@H](CC2CCCC2)C(=O)Nc2cnccn2)cc1Cl`, for which the result in assay [1], in [2], in assay [4], in assay [5], in assay [6] and in assay [8] was inactive. The compound was called inactive in assay [9], in assay [11], in assay [12] and in assay [16]. The AC50 (usually the concentration giving half of the maximal activity seen) in assay [3] is 50.6 µM (active); in assay [7], 152 µM (active); in assay [10], 30.2 µM (active); in assay [13], 64.4 µM (active); in [14], 150 µM (active); in assay [15], 113 µM (active).

Turning to `O=P(O)(O)CCC(F)(F)C(F)(F)C(F)(F)C(F)(F)C(F)(F)C(F)(F)C(F)(F)C(F)(F)F`, the outcome in assay [1], in [2], in assay [3], in [4], in assay [5] and in [6] was inactive. Also, the call in [7], in assay [8], in assay [17], in assay [9], in assay [10] and in [11] was inactive. The compound was classed as inactive in assay [12], in assay [13], in assay [18], in [14], in assay [15] and in assay [16].

As for `O=C1OC(=O)C(F)(F)C1(F)F`, the outcome in assay [1], in assay [2], in [3], in [4], in [5] and in [6] was inactive. The result in assay [7], in [8], in [17], in assay [9], in assay [10] and in [11] was inactive. The outcome in assay [12], in assay [13], in assay [18], in [14], in assay [15] and in assay [16] was inactive.

As to `Cc1ccc(C)c(S(=O)(=O)O)c1`, the outcome in assay [1], in assay [2], in assay [3], in [4], in [5] and in [6] was inactive. Moreover, the outcome in assay [7], in [8], in assay [19], in [10], in assay [11] and in [12] was inactive. Also, the call in assay [13], in [18], in [14], in [15] and in [16] was inactive.

For `O=C(Nc1ccc(Cl)c(Cl)c1)c1cc(Cl)cc(Cl)c1O`, the result in [1], in [2], in assay [4], in assay [5], in [7] and in assay [8] was inactive. Further, the compound was called inactive in assay [9], in [11], in assay [12] and in assay [18]. For the same compound, the AC50 in [3] is 8.8 µM (active); in [6] it was 0.502 µM (active); in assay [19], 50.6 µM (active); in assay [17], 52.4 µM (active); in assay [10] it was 33.4 µM (active); in [13], 0.378 µM (active). Further, the AC50 in assay [14] was 52 µM (active); in assay [16], 1.35 µM (active).

In the case of `FC(F)(F)C(F)(F)C(F)(F)Br`, the outcome in assay [1], in assay [2], in [3], in assay [4], in assay [5] and in [6] was inactive. Further, the outcome in [7], in assay [8], in assay [19], in assay [17], in assay [9] and in assay [10] was inactive. Further, the call in assay [11], in assay [12], in assay [13], in [18], in assay [14] and in [16] was inactive.

With `CC(C)(c1ccc(Oc2ccc(N)cc2)cc1)c1ccc(Oc2ccc(N)cc2)cc1`, the result in assay [1], in assay [2], in [3], in assay [4], in [5] and in assay [6] was inactive. Besides, the compound was classed as inactive in assay [7], in assay [8], in assay [19], in assay [17], in assay [9] and in assay [10]. Further, the compound was classed as inactive in assay [11], in [12], in assay [13], in [18], in assay [14] and in assay [16].
